Source: PubChem BioAssay AID686979 (National Center for Advancing Translational Sciences (NCATS), 2013)
Screen size: about 420,000 compounds; about 50,000 (12%) were called active. Roughly 26% stayed inconclusive and do not appear here. The full list was thinned out, with actives kept by preference. A number with no mark means an inactive call. Calls come from the whole dose curve; as a rule, active = well fitted inhibition curve with a large enough effect; inconclusive = small, poorly fitted or top-dose-only effect; inactive = flat fitted curve, though single readings scatter.

assay: qHTS for Inhibitors of human tyrosyl-DNA phosphodiesterase 1 (TDP1): qHTS in cells in presence of CPT; conditions: chicken DT40 Tdp1-/-;hTDP1 cells + 20 nM CPT, ATP luminescence, 48 h; series mostly up to 46.2 µM; activity change, negative = growth inhibition: at the top concentration; note: nearly all actives have a fitted effect of over 55% in size
Description: Human tyrosyl-DNA phosphodiesterase 1 (TDP1) is a novel repair gene, and we propose to use it as a new target for anticancer drug development. TDP1 is not an essential protein, but under treatment with topoisomerase I poison (camptothecin: CPT), TDP1 works as a critical factor for cell survival. To directly identify novel TDP1 inhibitors active in a cellular environment, we have knocked-out the Tdp1 gene in chicken DT40 cells (Tdp1-/-) and generated a complemented counterpart cells that contains a stable transfection of the human TDP1 gene (Tdp1-/-;hTDP1 cells). For the primary screen, Tdp1-/-;hTDP1 cells will be exposed to small molecules in the presence or absence of CPT, and their growth kinetics will be evaluated after 48 hours by measuring ATP activity. […] The hit compounds will then be evaluated in the presence or absence of CPT using Tdp1-/- cells. […] In tertiary assays, biochemical gel-based assays will be used to assess whether the hit compounds specifically target TDP1. To this end, we have screened this cell line against the MLSMR in two primary screens. In one screen we add CPT and in the other we screen in the absence of CPT; this AID represents the screen where CPT was present. NIH Chemical Genomics Center [NCGC] NIH Molecular Libraries Probe Centers Network [MLPCN] MLPCN Grant: MH095538 Assay Submitter (PI): Yves Pommier, NCI
DT40-hTDP1 cells with 20 nM Camptothecin (add 20 microL of 1 mM CPT stock in 1 L of cell culture medium) were dispensed at 400 cells/5microL/well in tissue culture treated 1536-well white wall/solid bottom assay plates (Greiner Bio-One North America, NC, U.S.A.) using a Multidrop Combi 8 channel dispenser (Thermo Fisher, Waltham, MA, USA). 23 nL compounds and controls were transferred using the pin tool (Kalypsys, San Diego, CA, USA) to the assay plates. The assay plates were then incubated at 37 masculineC for a minimum 48 hr. Three microL of Cell Titer Glo solution was added to the plates and incubated at RT in dark for 30 min. Luminescence was read using ViewLux (Perkin Elmer) with 1 sec exposure slow speed, high gain and 2x binning.
% is set by controls: 0 for no effect and ±100 for the full control effect; potency is the fitted concentration of half-maximal effect.

**Q.** With COc1ccc(CN2CCC(C)(Oc3cccc(F)c3)C2)c2ccccc12 (stereo not given) as the compound, how does the Potency read?
**A.** 23.1 µM (active)

**Q.** Which “activity change, negative = growth inhibition” value does the source give for N#Cc1c(-c2ccccc2)nc(SCc2cccc(C(F)(F)F)c2)[nH]c1=O here?
**A.** -0.969%

**Q.** Which Potency does the source give for Cc1ccc(C)c2sc(NC(=O)c3ccc(S(=O)(=O)N4CCCC4)cc3)nc12 here?
**A.** 29.1 µM (active)

**Q.** With c1csc(-c2nc(-c3ccncc3)no2)c1 as the compound, how does the “activity change, negative = growth inhibition” value read?
**A.** 1.73%

**Q.** With COC(=O)c1cc(NC(=O)c2ccco2)ccc1N1CCOCC1 as the compound, how does the “activity change, negative = growth inhibition” value read?
**A.** 2.1%

**Q.** With Cc1ccc(S(=O)(=O)N(C)C2(C)CCS(=O)(=O)C2)cc1 (stereo not given) as the compound, how does the “activity change, negative = growth inhibition” value read?
**A.** -24.8%

**Q.** With CCOc1cc(NC(=O)c2ccco2)c(OCC)cc1NC(=O)COc1ccccc1 as the compound, how does the Potency read?
**A.** 4.11 µM (active)

**Q.** With COc1ccc(CN2C(=O)CC(Cc3ccc(C)cc3)C2=O)cc1OC (stereo not given) as the compound, how does the “activity change, negative = growth inhibition” value read?
**A.** -28.9%

**Q.** For CCOC(=O)C1(C)NC(c2ccco2)C2C(=O)N(c3ccccc3)C(=O)C21 (stereo not given), which “activity change, negative = growth inhibition” value is on record?
**A.** 2.33%

**Q.** With CCOc1ccc(-c2nc(N)ncc2-c2ccccc2OC)c(O)c1 as the compound, how does the Potency read?
**A.** 20.6 µM (active)

**Q.** Which “activity change, negative = growth inhibition” value does the source give for COc1ccccc1C(=O)NNC(=O)c1ccc(NC(=O)c2ccccc2)cc1 here?
**A.** -24.4%

**Q.** Which Potency does the source give for CCn1c(C)c(C)c2cc(C(=O)NCCc3cc(OC)ccc3OC)ccc21 here?
**A.** 20.6 µM (active)

**Q.** For COc1ccc(CCNC(=O)c2cc3cccc4c3n2CC(C)S4)c(OC)c1OC (stereo not given), which Potency is on record?
**A.** 20.6 µM (active)

**Q.** Which Potency does the source give for Cc1cc(OCCCC(=O)NCCN2C(=O)S/C(=C\c3cccnc3)C2=O)ccc1Cl here?
**A.** 8.2 µM (active)

**Q.** With CC(Sc1nnc(CNC(=O)c2ccccc2F)n1C)C(=O)Nc1nccs1 (stereo not given) as the compound, how does the “activity change, negative = growth inhibition” value read?
**A.** -16.6%

**Q.** For COc1ccc(NC(=O)CCn2ccnc2)c(OC)c1, which “activity change, negative = growth inhibition” value is on record?
**A.** -1.43%

**Q.** With Nc1ccccc1Sc1ccc(C(F)(F)F)cc1[N+](=O)[O-] as the compound, how does the “activity change, negative = growth inhibition” value read?
**A.** -16.5%

**Q.** With CS(=O)(=O)N1CCN(C(=O)CSc2ccccc2)CC1 as the compound, how does the “activity change, negative = growth inhibition” value read?
**A.** 24.3%

**Q.** With CCOc1cnc(-c2c(-c3ccccc3Cl)noc2C)o1 as the compound, how does the “activity change, negative = growth inhibition” value read?
**A.** 8.07%

**Q.** For O=S1(=O)CC(N2CCN(Cc3ccccc3F)CC2)CN1Cc1cn(Cc2ccccc2)nn1 (stereo not given), which “activity change, negative = growth inhibition” value is on record?
**A.** -28.2%

**Q.** For CC1CCCN(C(C(=O)Nc2ccc(C(C)C)cc2)c2ccc3c(c2)OCO3)C1 (stereo not given), which Potency is on record?
**A.** 18.4 µM (active)

**Q.** For O=C(CCc1nnc2ccc(NCc3ccccc3Cl)nn12)NCC1CCN(C2CCCC2)C1 (stereo not given), which “activity change, negative = growth inhibition” value is on record?
**A.** 9.38%

**Q.** With COc1cccc(CN(C)CC(=O)Nc2ccccc2C(=O)Nc2ccccc2)c1 as the compound, how does the “activity change, negative = growth inhibition” value read?
**A.** -27.1%

**Q.** Which Potency does the source give for Cc1cccc(N2CCN(C(c3ccccc3)c3nnnn3CC3CCCO3)CC2)c1C (stereo not given) here?
**A.** 20.6 µM (active)

**Q.** With CCCCNC(=O)CSc1nc2ccc(NC(=O)CSc3nnc(COc4ccccc4C)n3C)cc2s1 as the compound, how does the “activity change, negative = growth inhibition” value read?
**A.** -23.5%

**Q.** With CC(C(=O)c1ccc(-c2ccccc2)cc1)[n+]1cccc(Br)c1 (stereo not given) as the compound, how does the “activity change, negative = growth inhibition” value read?
**A.** -16.3%

**Q.** With CCOC(=O)c1[nH]c2c(c1-c1ccccc1)C(=O)CC(c1ccc(Cl)cc1)C2 (stereo not given) as the compound, how does the “activity change, negative = growth inhibition” value read?
**A.** -17.1%

**Q.** For Cc1ccc(OC(=O)CCC(=O)Nc2ccc(Br)cc2)cc1, which “activity change, negative = growth inhibition” value is on record?
**A.** 3.44%

**Q.** For O=C(CN1C(=O)c2ccccc2S1(=O)=O)NC1CCCCC1, which “activity change, negative = growth inhibition” value is on record?
**A.** 1.06%

**Q.** For Cc1cc(C)cc(NC(=O)NC2CCN(CC(=O)Nc3cccc(Cl)c3C)CC2)c1, which “activity change, negative = growth inhibition” value is on record?
**A.** -18%

**Q.** Which “activity change, negative = growth inhibition” value does the source give for CCC(=O)N1CCc2cc(S(=O)(=O)NC(Cc3ccccc3)C(=O)NCc3ccc(C)cc3)ccc21 (stereo not given) here?
**A.** -22.3%

**Q.** With COc1ccccc1N1CC(C(=O)NCCN2C(=O)S/C(=C\c3cccnc3)C2=O)CC1=O (stereo not given) as the compound, how does the “activity change, negative = growth inhibition” value read?
**A.** 4.39%

**Q.** For Cc1cc(C(=O)COc2ccc(Br)cc2F)c(C)n1C1CC1, which Potency is on record?
**A.** 7.31 µM (active)

**Q.** For O=C(NCCc1ccc(Cl)cc1)c1ccc2c(c1)N(Cc1ccc(F)cc1)C(=O)CS2, which Potency is on record?
**A.** 20.6 µM (active)

**Q.** Which “activity change, negative = growth inhibition” value does the source give for O=C(NC1(C(F)(F)F)NC(=O)N(Cc2cccnc2)C1=O)c1ccccc1Cl (stereo not given) here?
**A.** -1.49%

**Q.** With Cc1c(C(=O)N2CCCC2)c(S(=O)(=O)NCC(C)c2ccccc2)c(C)n1C (stereo not given) as the compound, how does the “activity change, negative = growth inhibition” value read?
**A.** -3.17%

**Q.** With O=C(CN1C(=O)NC2(CCCCC2)C1=O)N1CCN(C(=O)c2cccs2)CC1 as the compound, how does the “activity change, negative = growth inhibition” value read?
**A.** 9.19%

**Q.** Which “activity change, negative = growth inhibition” value does the source give for CCCc1cc(=O)[nH]c(SCC(=O)N2C(C)CCCC2C)n1 (stereo not given) here?
**A.** 6.83%

**Q.** Which “activity change, negative = growth inhibition” value does the source give for CC(C(=O)NC1CCS(=O)(=O)C1)N1C(=O)/C(=C/c2ccc(Cl)cc2)SC1=S (stereo not given) here?
**A.** -27.2%

**Q.** With O=c1oc2ccccc2c(=O)c2ccccc12 as the compound, how does the “activity change, negative = growth inhibition” value read?
**A.** 1.66%

**Q.** For CCC(=O)N1CCc2cc(S(=O)(=O)NCCC(=O)Nc3cccc(C)c3C)ccc21, which “activity change, negative = growth inhibition” value is on record?
**A.** -22.6%

**Q.** With CCN(C(=O)COC(=O)CCOc1cccc(C)c1)c1c(N)n(Cc2ccccc2)c(=O)[nH]c1=O as the compound, how does the Potency read?
**A.** 16.4 µM (active)

**Q.** Which “activity change, negative = growth inhibition” value does the source give for CCc1nc2c(OCC(N)=O)cccn2c1N(C)C(=O)c1ccc(OC)cc1 here?
**A.** -52.9%

**Q.** Which “activity change, negative = growth inhibition” value does the source give for COC(C[C@@H]1O[C@@H]1C(=O)[C@@H](C)OCc1ccccc1)OC here?
**A.** -25.6%

**Q.** For CNC(=O)C1CN(C(=O)c2cccc(S(=O)(=O)N3CCc4ccccc43)c2)c2ccccc2O1 (stereo not given), which Potency is on record?
**A.** 7.31 µM (active)

**Q.** For COc1ccc(CCNc2nc3ccc(C)cc3n3cnnc23)cc1OC, which Potency is on record?
**A.** 14.6 µM (active)

**Q.** For Cc1ccc(S(=O)(=O)N2CCC(=O)N([C@H](COCc3ccccc3)C(C)C)CC2)cc1, which “activity change, negative = growth inhibition” value is on record?
**A.** -24.5%

**Q.** With O=C(N/N=C/c1ccc(OCc2ccccc2)cc1)c1ccc(O)cc1 as the compound, how does the “activity change, negative = growth inhibition” value read?
**A.** -0.604%

**Q.** For O=C(Cc1cccs1)Nc1cccc(-c2nc3ccccc3[nH]2)c1, which “activity change, negative = growth inhibition” value is on record?
**A.** -13.9%

**Q.** For Cc1noc(C)c1NC(=O)Nc1ccc2c(c1)C(=O)N([C@H](C)CO)C[C@H](C)[C@@H](CN(C)S(=O)(=O)c1cn(C)cn1)O2, which “activity change, negative = growth inhibition” value is on record?
**A.** -2.21%

**Q.** With Cc1ccc(S(=O)(=O)N2CCOCC2)cc1NC(=O)c1ccncc1 as the compound, how does the “activity change, negative = growth inhibition” value read?
**A.** -10.9%

**Q.** With O=S(=O)(NC1CCCC1)c1ccc(-n2cnnn2)cc1 as the compound, how does the “activity change, negative = growth inhibition” value read?
**A.** 13%

**Q.** With COc1ccc(/C=C/CN2CCN(Cc3ccc(C)cc3)C(CCO)C2)cc1 (stereo not given) as the compound, how does the “activity change, negative = growth inhibition” value read?
**A.** 14.8%

**Q.** For CS(=O)(=O)c1ccc(C(=O)OCC(=O)NNC(=O)COc2ccc(Cl)cc2)cc1, which “activity change, negative = growth inhibition” value is on record?
**A.** 6.33%

**Q.** For CC[C@]12c3[nH]c4cc(CCC(=O)N(C)C)ccc4c3CCN1C(=O)[C@@H](CC(=O)NCCCn1ccnc1)C[C@@H]2C(=O)N1CCN(C(=O)C2CC2)CC1, which “activity change, negative = growth inhibition” value is on record?
**A.** 9.71%

**Q.** Which “activity change, negative = growth inhibition” value does the source give for COc1ccccc1C(=O)N1C(CC(=O)Nc2ccccc2C)C(=O)NC2CCCCC21 (stereo not given) here?
**A.** -19%

**Q.** Which “activity change, negative = growth inhibition” value does the source give for CCN(CC)CCN1C(=O)C(=O)/C(=C(/O)c2ccc(OC)c(OC)c2)C1c1ccccn1 (stereo not given) here?
**A.** 0.331%

**Q.** For Cc1csc2nc(O)c(C(=O)NCCN3CCOCC3)c(=O)n12, which “activity change, negative = growth inhibition” value is on record?
**A.** 4.88%

**Q.** With COc1ccc(CCNC(=O)COc2ccc3c(c2)OCO3)cc1 as the compound, how does the “activity change, negative = growth inhibition” value read?
**A.** -12.7%

**Q.** With CN(CC(=O)O)C(=O)c1ccccc1 as the compound, how does the “activity change, negative = growth inhibition” value read?
**A.** 1.89%

**Q.** For CCOc1ccc(-c2cc3nc(C4CCN(C(=O)OC(C)(C)C)CC4)c(C(=O)Nc4ccc(C(=O)OC)cc4)cn3n2)cc1, which “activity change, negative = growth inhibition” value is on record?
**A.** -25.1%

**Q.** With COc1cccc(-c2cc(NC(C)=O)c3ncc(-c4cccc(C(C)=O)c4)n3c2)c1 as the compound, how does the Potency read?
**A.** 23.1 µM (active)

**Q.** Which “activity change, negative = growth inhibition” value does the source give for Cc1ccc(C(=O)CSc2ccccc2C(=O)O)cc1 here?
**A.** -2.04%

**Q.** For COc1ccc(OC)c(NC(=O)c2ccc3c(c2)CCN3S(C)(=O)=O)c1, which “activity change, negative = growth inhibition” value is on record?
**A.** -16.5%

**Q.** Which Potency does the source give for c1ccc(C(=NNc2nc3ccccc3s2)c2ccccn2)cc1 here?
**A.** 0.164 µM (active)
